High-throughput results as filed in PubChem BioAssay.
An excerpt weighted towards active compounds, which were near 12% of everything screened.
PI5P4Ka inh = inhibitors of human PI5P4K alpha | P48426 | PI5P4Kalpha enzyme, ADP-Glo luminescence, 60 min; active compounds read low | max response, % | actives 1.2% (n = 330,000) | AID 652105; active means max response of -50% or lower; inconclusive means between -30% and -50%; inactive means -30% or higher; further: value at the top dose of about 77 µM
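Single end-point luminescence (ADP-Glo) quantified ADP from PI5P4Kalpha turnover; ATP 5 microM final, 1 h at RT, 0.1% CHAPS and 0.28 mM EGTA in HEPES pH 7.4.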
HP1b chromo inh = inhibitors of HP1-beta chromodomain binding to methylated histone tails. P83916. AlphaScreen HP1-beta / biotin-H3K9me3 peptide binding. Potency, µM (top dose mostly 114 µM), actives largely listed as inhibitors. actives 0.56% (n = 390,000); further: nearly all actives have a fitted effect of over 70% in size
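Compound inhibition of the preformed complex between 50 nM HP1-beta and 50 nM biotinylated H3K9me3 peptide was read by AlphaScreen. Buffer was PBS pH 7.4 with 0.01% Tween-20. Incubations ran 30 min at room temperature, with 10 ug/mL donor/acceptor beads.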
PLK1 PBD inh = PLK1 (human) polo-box domain binding inhibition; P53350; Plk1 PBD binding of FITC phosphopeptide, fluorescence polarization; Potency, µM, hits mostly inhibitors; actives 2.8% (n = 360,000); further: series mostly up to about 57 µM; nearly all actives have a fitted effect of over 65% in size
JMJD2A Tudor inh = blocks the human JMJD2A Tudor domain. O75164. AID 504339. actives 4.4% (n = 390,000). AlphaScreen JMJD2A-Tudor / H3K4me3 peptide binding. Potency, µM (series often up to 114 µM), usual class: inhibitors; further: nearly all actives have a fitted effect of over 50% in size
Target sequence (O75164 whole entry, looked up, the tested form may be a part): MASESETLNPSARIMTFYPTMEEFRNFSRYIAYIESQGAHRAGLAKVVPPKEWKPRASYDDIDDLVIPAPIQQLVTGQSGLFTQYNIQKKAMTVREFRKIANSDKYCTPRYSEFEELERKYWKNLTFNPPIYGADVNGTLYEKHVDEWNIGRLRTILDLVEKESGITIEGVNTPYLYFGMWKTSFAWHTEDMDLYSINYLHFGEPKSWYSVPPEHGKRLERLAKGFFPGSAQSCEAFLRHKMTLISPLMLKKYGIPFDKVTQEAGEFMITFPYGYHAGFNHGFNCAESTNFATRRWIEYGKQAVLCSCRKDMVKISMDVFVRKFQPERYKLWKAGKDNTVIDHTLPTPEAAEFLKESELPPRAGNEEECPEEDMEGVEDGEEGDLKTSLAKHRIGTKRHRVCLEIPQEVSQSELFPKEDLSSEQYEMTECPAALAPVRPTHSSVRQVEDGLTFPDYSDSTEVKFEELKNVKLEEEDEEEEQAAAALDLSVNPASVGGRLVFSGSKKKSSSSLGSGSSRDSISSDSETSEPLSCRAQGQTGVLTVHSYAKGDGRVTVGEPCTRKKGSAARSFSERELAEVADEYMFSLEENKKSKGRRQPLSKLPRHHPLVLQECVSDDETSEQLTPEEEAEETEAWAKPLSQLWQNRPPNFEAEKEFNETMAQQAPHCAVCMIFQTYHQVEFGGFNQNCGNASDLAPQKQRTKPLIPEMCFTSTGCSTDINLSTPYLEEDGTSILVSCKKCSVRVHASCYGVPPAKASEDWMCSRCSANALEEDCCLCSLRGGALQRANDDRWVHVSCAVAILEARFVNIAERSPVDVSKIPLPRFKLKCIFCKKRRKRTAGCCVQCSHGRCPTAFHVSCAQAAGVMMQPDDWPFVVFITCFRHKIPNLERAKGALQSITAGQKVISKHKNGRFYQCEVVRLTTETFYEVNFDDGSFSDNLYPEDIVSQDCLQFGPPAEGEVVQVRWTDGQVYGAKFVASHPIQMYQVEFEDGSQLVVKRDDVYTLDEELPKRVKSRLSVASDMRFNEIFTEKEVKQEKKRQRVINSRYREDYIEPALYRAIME
BAZ2B inh = inhibitors of human BAZ2B bromodomain. Q9UIF8. AlphaScreen BAZ2B-H3K14Ac peptide displacement. Potency, µM (highest dose often 114 µM), usual class: inhibitors. actives 4.4% (n = 360,000). AID 504333; further: nearly all actives have a fitted effect of over 60% in size
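In this displacement format the biotinylated H3(5-23) peptide acetylated at Lys14 serves as ligand at 50 nM, with BAZ2B at 50 nM in PBS pH 7.4 containing 0.01% Tween-20. Donor and acceptor beads are 10 ug/mL final.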
G9a inh = inhibitors of human histone lysine methyltransferase G9a | G9a H3K9 monomethylation, AlphaScreen, 2 h | Potency, µM (titrated, usually from 102 µM), actives largely listed as inhibitors | actives 8.8% (n = 350,000) | AID 504332; further: nearly all actives have a fitted effect of over 75% in size
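Chemiluminescent proximity detection of H3K9 monomethylation, read after 10 min bead incubation in the dark. Reaction: 20 nM G9a, 500 nM biotin-H3K9 peptide, 20 uM SAM cofactor, 2 h, room temperature, following 15 min enzyme-compound preincubation.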
Each line names hits and unclear results; the compound was inactive in the other large screens. Unless noted, the call rests on the fitted dose curve; in most records, active means well fitted curve in the direction sought with a large enough effect; inconclusive means small, poorly fitted or top-dose-only effect, or another doubt; inactive means no such curve, though single readings can be large; an effect the other way counts as inactive or inconclusive.

Cc1c(C(=O)N/N=C/c2ccc(-c3ccccc3[N+](=O)[O-])o2)sc(N)c1C#N	PI5P4Ka inh -53, PLK1 PBD inh inconclusive, JMJD2A Tudor inh inconclusive, BAZ2B inh inconclusive
Cc1cc(C)n2nc(CC(=O)NNC(=O)c3ccccc3Cl)nc2n1	G9a inh 7.1µM
Cc1cc(C)c(S(=O)(=O)NCCc2cc3cc(C)c(C)cc3[nH]c2=O)c(C)c1	none (no result: PI5P4Ka inh, PLK1 PBD inh)
COc1ccc(C(O)c2nc(-c3cncnc3)cs2)cc1 (stereo not drawn)	none (no result: HP1b chromo inh, JMJD2A Tudor inh, BAZ2B inh, G9a inh)
COc1ccc(C2CC(c3ccc(Br)cc3)=NN2C(=S)Nc2ccccc2)cc1 (stereo not drawn)	BAZ2B inh inconclusive, G9a inh 2µM
COc1ccc(C(=O)Oc2c(Sc3ccccc3)c(C)nn2-c2ccccc2)cc1OC	G9a inh inconclusive (no result: PI5P4Ka inh, PLK1 PBD inh)
OC(CNCCc1ccc(Cl)cc1)COc1cc(Cl)ccc1Cl (stereo not drawn)	none
Cc1ccc(CNC(=O)Nc2ccc(F)cc2)n1C	JMJD2A Tudor inh inconclusive, G9a inh 50µM
CCCCn1cnc2c(=S)nc(N)[nH]c21	JMJD2A Tudor inh 11µM, BAZ2B inh inconclusive, G9a inh 6.3µM
COc1ccc(Cl)cc1NC(=S)NNC(=O)C1(C)CC1(Cl)Cl (stereo not drawn)	PI5P4Ka inh -52, PLK1 PBD inh inconclusive
CN(C(=O)CSc1nc2cc([N+](=O)[O-])ccc2n1-c1ccc(F)cc1)C1CCS(=O)(=O)C1 (stereo not drawn)	JMJD2A Tudor inh 79.4µM, G9a inh 20µM
COc1ccccc1OCCCOc1ccc(C)cc1Br	none
Cc1cc(=O)n2nc(-c3ccccc3)sc2n1	none
CCCC(=O)n1nc(-c2ccco2)nc1SCc1ccccc1	none
Cc1cccc(N(CC(=O)NCCSCc2ccc(Cl)cc2)S(C)(=O)=O)c1C	none (no result: PI5P4Ka inh, PLK1 PBD inh)
Cc1ccc(SC2=C(N(C)C)C(=O)c3ccccc3C2=O)cc1	HP1b chromo inh inconclusive, PLK1 PBD inh inconclusive, JMJD2A Tudor inh 5.6µM (no result: BAZ2B inh, G9a inh)
CC(C)NC(=O)N(C)C[C@H]1OCCCC[C@H](C)Oc2ccc(NS(=O)(=O)c3ccccc3)cc2C(=O)N([C@H](C)CO)C[C@H]1C	none (no result: HP1b chromo inh, JMJD2A Tudor inh, BAZ2B inh, G9a inh)
Cc1cc(C)c2cc(C(=O)N3CCN(c4ncccc4C(F)(F)F)CC3)[nH]c2c1	JMJD2A Tudor inh inconclusive, G9a inh inconclusive
CC(C)Sc1nnc(CNC(=O)C23CC4CC(CC(C4)C2)C3)n1Cc1ccccc1	G9a inh 32µM
O=C1CSC(c2ccccc2F)N1CCN1CCCCC1 (stereo not drawn)	G9a inh 79.4µM
COCCCNC(=O)C1CCCN(S(C)(=O)=O)C1 (stereo not drawn)	G9a inh 71µM
Cc1ccccc1NC(=O)NCCc1nc2ccccc2[nH]1	none
CCc1ccc(OCc2nnc(SCC(=O)NC3CCCCC3)o2)cc1	none
COC(=O)NC(=S)Nc1ccc(Oc2ccc(Cl)cc2Cl)c(Cl)c1	HP1b chromo inh inconclusive, PLK1 PBD inh 3µM
CCOC(=O)C1Nc2ccc(C)cc2C2C=CCC12 (stereo not drawn)	PI5P4Ka inh inconclusive, JMJD2A Tudor inh 56µM (no result: BAZ2B inh, G9a inh)
Cc1ccc(OCC(=O)c2cc(C)n(C)c2C)c([N+](=O)[O-])n1	BAZ2B inh 56.2µM, G9a inh inconclusive
N#C/C(=C\c1cccc(O)c1)C(=O)N1CCCCC1	none (no result: G9a inh)
COc1ccc(CCn2c3c(c(=O)[nH]c2=S)CN(Cc2ccccc2)CN3)cc1OC	none (no result: PI5P4Ka inh, PLK1 PBD inh, BAZ2B inh, G9a inh)
Cc1csc(NC(=O)C(C)Oc2ccc(Cl)cc2C)n1 (stereo not drawn)	none
Cc1oc(=O)c(NC(=O)c2ccccc2)cc1C(=O)c1ccccc1	none (no result: PI5P4Ka inh, G9a inh)
O=c1c2cccnc2n(-c2ccccc2)n1Cc1c(Cl)cccc1Cl	none
COc1ccc(C(=O)Nc2cc(S(=O)(=O)c3ccc(Cl)cc3)c(O)c(C)c2C)cc1	none (no result: PI5P4Ka inh, PLK1 PBD inh)
COC(=O)CSC1=NS(=O)(=O)c2ccccc21	PLK1 PBD inh 2.99µM, JMJD2A Tudor inh 15.8µM, G9a inh 1.41µM
CN(C)c1ccc(S(=O)(=O)NCC(=O)OCC(=O)Nc2cccc(Cl)c2)cc1[N+](=O)[O-]	JMJD2A Tudor inh inconclusive, BAZ2B inh inconclusive, G9a inh 56.2µM
COc1ccc(NS(=O)(=O)c2cccc(C(=O)NN=Cc3cc(Br)c(O)c(Br)c3)c2)cc1	PI5P4Ka inh -50, PLK1 PBD inh inconclusive (no result: BAZ2B inh, G9a inh)
S=c1[nH]nc(-c2ccccc2)o1	PI5P4Ka inh inconclusive, PLK1 PBD inh 30µM, BAZ2B inh 79µM, G9a inh inconclusive
CCCCOC(=O)C1CCCC(C)N1 (stereo not drawn)	JMJD2A Tudor inh 22µM, G9a inh 28µM (no result: PI5P4Ka inh)
CN(C)C(=O)CSc1cccc2cccnc12	PLK1 PBD inh 12µM, G9a inh inconclusive
COc1ccc(-c2sc(Nc3cccc4ccccc34)n[n+]2C)c(C)c1C	none (no result: BAZ2B inh, G9a inh)
O=C(N/N=C/c1ccccn1)c1ccc(Br)o1	BAZ2B inh 70.8µM
CN1CCN(CCNC(=O)Cn2c(=O)c3cccn3c3ccc(F)cc32)CC1	none
CCc1ccc(C(=O)c2cn(CC(=O)Nc3cc(OC)ccc3OC)c3ccc(C)cc3c2=O)cc1	none (no result: PI5P4Ka inh, PLK1 PBD inh)
COc1ccccc1-c1cnc(C(O)c2ccc(F)c(F)c2)[nH]1 (stereo not drawn)	none (no result: HP1b chromo inh, JMJD2A Tudor inh, BAZ2B inh, G9a inh)
CCOC(=O)c1ccc(Nc2nc(=O)c3cccnc3s2)cc1	G9a inh 28µM (no result: PI5P4Ka inh)
CCc1n[nH]c(=S)n1/N=C/c1cccc2ccccc12	JMJD2A Tudor inh inconclusive, G9a inh 1.6µM
CCOC(=O)[C@]12CCC=C1N(Cc1ccc3c(c1)OCO3)C(=O)[C@H](CC(=O)NCCc1ccccc1OC)C2	none (no result: HP1b chromo inh, JMJD2A Tudor inh, BAZ2B inh, G9a inh)
CCc1ccc2c(c1)-c1ccccc1S(=O)(=O)N2CC(=O)N1CCC(C)CC1	none (no result: PI5P4Ka inh, PLK1 PBD inh)
